Compound activity from PubChem.
The list is not random: actives were taken first. Their share in the collection is about 14%.
HCMV inh: blocks human cytomegalovirus replication. HFF cells, HCMV-luciferase reporter, 72 h; stronger effect = lower value. AID 1259415. 410,000 compounds, 4.5% hits. activity change, negative = inhibition, % at 57.5 µM; in the data active = activity change below about -60%; inconclusive = no clear call, values can overlap the other calls; inactive = above about -39%
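Cell-based, HFFs, 1000 cells/well, 16 h 37C; cpds in DMSO + HCMV-luc, MOI 1 PFU/cell; 72 h 37C; OneGlo luminescence after 5 min RT; norm. to buffer vs Salinomycin 10uM.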
Pf growth 48h: inhibits P. falciparum growth in the first generation, 48 h; P. falciparum luciferase growth in erythrocytes, 48 h; 310,000 compounds, 5.9% hits; Potency, µM (highest dose often 28.7 µM), inactives show at the highest dose activity change, negative = inhibition, actives largely listed as inhibitors; also: potency is read from the fitted curve at half-maximal effect
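Growth was read as firefly luciferase luminescence after a 48 h, 37 C, 5% CO2 exposure of compounds to reporter-bearing P. falciparum cultures (0.1% parasitemia, 2% hematocrit final) in Albumax-supplemented RPMI 1640.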
Sm TGR inh: blocks Schistosoma mansoni thioredoxin glutathione reductase. Q962Y6. purified TGR, DTNB reduction, TNB absorbance 405 nm. Potency, µM (top dose mostly 114 µM), inactives show at the highest dose activity change, negative = inhibition, most hits filed as inhibitors. 360,000 compounds, 3% hits. AID 485364; also: potency is read from the fitted curve at half-maximal effect; nearly all actives have a fitted effect of over 60% in size
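First, TGR (20 nM dispensed) and NADPH were mixed with compound. Second, a 15 min room-temperature incubation followed. Third, further NADPH and then DTNB were added to start the reaction. Finally, TNB absorbance was monitored kinetically.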
Giardia FBPA inh: inhibitors of Giardia lamblia fructose-1,6-bisphosphate aldolase. A8B2U2. purified Giardia FBPA. Potency, µM (top dose mostly 59.6 µM), for the others: top-dose activity, negative = inhibition, most hits filed as inhibitors. 290,000 compounds, 0.71% hits. AID 2451; also: potency is read from the fitted curve at half-maximal effect; nearly all actives have a fitted effect of over 55% in size
Target sequence (A8B2U2 whole entry, looked up): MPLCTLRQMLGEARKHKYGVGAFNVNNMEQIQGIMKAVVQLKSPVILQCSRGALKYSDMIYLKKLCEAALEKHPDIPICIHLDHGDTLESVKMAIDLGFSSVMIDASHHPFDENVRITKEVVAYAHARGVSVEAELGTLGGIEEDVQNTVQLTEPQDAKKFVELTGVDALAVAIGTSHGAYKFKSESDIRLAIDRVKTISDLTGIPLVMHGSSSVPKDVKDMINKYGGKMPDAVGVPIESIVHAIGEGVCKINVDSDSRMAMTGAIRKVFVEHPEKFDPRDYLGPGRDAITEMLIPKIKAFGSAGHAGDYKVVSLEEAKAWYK
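Giardia FBPA (40 nM reagent) was preincubated 10 min at RT with compound (up to 57.5 uM final), then substrate plus GAPDH/TPI/NAD/arsenate coupling system with diaphorase/resazurin was added; resorufin fluorescence (525/598 nm) was read after 20 min.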
Pf growth 96h: P. falciparum growth inhibition at 96 hours; P. falciparum luciferase reporter growth, 96 h; Potency, µM (series often up to 28.7 µM), inactives show at the highest dose activity change, negative = inhibition, actives largely listed as inhibitors; 320,000 compounds, 6.9% hits; AID 504834; also: potency is read from the fitted curve at half-maximal effect
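P. falciparum expressing integrated firefly luciferase, in erythrocytes at 2% hematocrit, 0.05% parasitemia, incubated with compounds 96 h at 37 C, 5% CO2. Growth inhibition read as loss of luminescence; two-generation exposure targets delayed-death apicoplast inhibitors.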
* marks the source's active call; other numbers are inactive results; u = inconclusive; x = not tested or not shown; + = active, no number; [ ] = dose if it differs, or a comment. Unless noted, calls follow the shape of the dose curve; as a rule, active = well fitted curve in the direction sought with a large enough effect; inconclusive = small, poorly fitted or top-dose-only effect, or another doubt; inactive = no such curve, though single readings can be large; an effect the other way counts as inactive or inconclusive. % is scaled to controls: 0 for no effect and ±100 for the full control effect.

SMILES | HCMV inh | Pf growth 48h | Sm TGR inh | Giardia FBPA inh | Pf growth 96h
COc1ccc(/C=C2\SC(=S)N(CCC(=O)Nc3ccc(O)cc3)C2=O)cc1 | -5 | 57% | 1% | u | u
COc1ccc(C)c2sc(N(Cc3cccnc3)C(=O)CCc3ccccc3)nc12 | + | x | 7% | x | x
COc1ccc(Oc2ncc3nc(C)c(=O)n(C)c3n2)cc1 | x | x | x | -6% | x
COc1ccc(CCn2c(=N)c(C(=O)NC3CCCCC3)cc3c(=O)n4ccccc4nc32)cc1 | 17 | 0.93µM* | 0% | x | u
CC(C)Oc1ccccc1NC(=O)CSc1nc2ccccc2c(=O)n1C | u | -27% | 2% | 7% | 6%
Fc1cccc(NC(=S)Nc2ccc(Br)cc2)c1 | 10 | 59% | 20µM* | -4% | u
CCN(Cc1ccncc1)C(=O)c1cc(COc2ccc(F)cc2Cl)on1 | -27 | u | -3% | x | u
COc1ccc(C)cc1CN(C)c1ccc(S(=O)(=O)N2CCN(C)CC2)cn1 | -12 | 10µM* | -1% | x | u
Oc1c(Cl)cc(Cl)cc1CN1CCN(Cc2ccccc2)CC1 | 17 | 1.2µM* | 0% | -13% | 0.74µM*
O=C(CCSc1ccc(Cl)cc1)NC1CCCC1 | 15 | 25% | 1% | 1% | 5.9µM*
Cc1nc2ccc(S(=O)(=O)CCC(=O)Nc3ccc(F)cc3C)cc2s1 | 3 | x | -1% | x | x
CC(=O)c1cccc(NC(=O)c2ccc(N(C)S(C)(=O)=O)cc2)c1 | 54 | 16% | -2% | -17% | x
COc1ccc(-c2nn(-c3ccccc3)cc2/C=N/N2C(=O)CSC2=S)cc1 | -96* | x | -5% | -5% | 14%
C/C(=C\c1ccco1)C1C(C#N)=C(N)OC2=C1C(=O)CC(C)(C)C2 (stereo not drawn) | -4 | u | 35µM* | -24% | 38%
CC(c1nccs1)N(C)C(=O)CCc1nnc(Cc2c[nH]c3ccccc23)o1 (stereo not drawn) | 7 | 164% | -36%[57.1 µM] | 0% | -18%
COc1ccc(C(=O)N2CCC3(CCCN(Cc4ccncc4)C3)CC2)cc1 | x | x | x | 6% | x
Cc1nc2cc(-c3ccc(Br)cc3)[nH]n2c(=O)c1Cl | 57 | u | -10% | u | 9.3µM*
COCCCN1C(=O)C(CC(=O)NCC2CCCCC2)CC(C(=O)N2CCOCC2)=C1C (stereo not drawn) | 3 | x | x | x | x
COc1ccc(C(=O)c2c(C(F)(F)F)oc3c2C(=O)c2ccccc2C3=O)cc1 | x | 0.1µM* | -16% | u | x
Cc1cccc(N2CSC3=C(C#N)C(c4ccc(C)o4)CC(=O)N3C2)c1 (stereo not drawn) | x | 36% | 11µM* | u | 10µM*
CN(C)c1ccc(C=c2c3cc(O)ccc3n3c2cc(-c2ccccc2)[n+]3C)cc1 | -101* | x | x | x | x
N=c1ccn(CC(=O)c2ccc(-c3ccccc3)cc2)cc1 | -76* | 0.83µM* | -4% | 5% | u
COC(=O)C1=C(c2cccc(OCc3ccccc3)c2)C[C@@H]2CC[C@H]1N2C(=O)NCc1ccc(OC)c(OC)c1 | -27 | u | -3% | x | u
COCCNC(=O)C1(C)CCCN(Cc2cc(C(F)(F)F)ccc2Cl)C1 (stereo not drawn) | 2 | x | x | x | x
O=c1[nH]c(CN2CCN(c3ccccc3O)CC2)nc2scc(-c3ccccc3Cl)c12 | 0 | 5.2µM* | -2% | -13% | 9.3µM*
SMILES | HCMV inh | Pf growth 48h | Sm TGR inh | Giardia FBPA inh | Pf growth 96h
COc1ccc(CNC(=O)C2CCN(S(=O)(=O)c3c(C)noc3/C=C/c3ccccc3F)CC2)cc1 | 19 | x | -5% | x | x
CCOC(=O)c1cnc(-n2[nH]c(C)cc2=O)[nH]c1=O | -16 | -3% | -11% | u | u
COC(=O)C1=C(c2cccc(OCc3ccccc3)c2)C[C@@H]2CC[C@H]1N2C(=O)NCc1ccc(OC)cc1 | 18 | 7.4µM* | 2% | x | u
O=C(/C=C/c1ccc2ccccc2n1)N1CCN(c2ccccc2)CC1 | -21 | 0% | -14% | -4% | -4%
CC1(C)CC(=O)C(C=NCCN2CCN(C(=O)NC34CC5CC(CC(C5)C3)C4)CC2)=C(O)C1 | 18 | u | 35µM* | 3% | -5%
CCCCCCCCCCCCCC(=O)OC(C)C | x | -11% | x | x | -20%
CCc1cc(=O)oc2cc(C)cc(OC(C)C(=O)NCc3ccncc3)c12 (stereo not drawn) | 10 | u | 87% | x | 9.3µM*
O=C(c1cccc(C(=O)N2CCN(c3ccccc3F)CC2)c1)N1CCN(c2ccccc2F)CC1 | -15 | 13µM* | -2% | 0% | 0%
Cc1ccc(CNS(=O)(=O)c2ccc3[nH]c4c(c3c2)CCCCC4)cc1 | 0 | x | 33% | x | x
O=C(c1c[nH]c2ccccc12)N1CCOCC1 | -21 | u | u | -1% | 31%
CCCCCCN1C[C@H](n2cc(C3CC3)nn2)[C@@H](O)C[C@@H]1c1ccc(Cl)cc1 | -7 | x | x | x | x
C/C(=N/O)c1cc(C(C)(C)C)c(O)c(C(C)(C)C)c1 | -22 | x | -3% | -1% | x
O=C(Oc1ccccc1N1C(=O)C2CCCCC2C1=O)c1ccc(Cl)cc1 (stereo not drawn) | -108* | 9% | -5% | 5% | 13%
O=C(CC1OC(=O)c2ccccc21)Nc1ccc(Cl)c(S(=O)(=O)N2CCCCC2)c1 (stereo not drawn) | -34 | -24% | -24% | x | 4%
Cc1nn(-c2ccccc2)c2nc(C(F)(F)F)[nH]c(=O)c12 | -14 | 13% | -1% | -17% | 39%
O=C(NCCCN1CCCC1=O)c1cccc(NS(=O)(=O)c2ccccc2)c1 | -10 | 3% | -8% | x | u
CNc1ncnc(Sc2ccc(Cl)cc2)c1[N+](=O)[O-] | -9 | 9.3µM* | 0.56µM* | 3% | -49%
Cc1ccc(C(=O)c2cn(Cc3c(F)cccc3Cl)c3nc(C)ccc3c2=O)cc1 | -9 | x | 1% | x | x
COc1cccc(C(=O)Cn2c(=O)n(CC3CCCO3)c(=O)c3ccccc32)c1 (stereo not drawn) | -4 | x | -11% | 3% | 12µM*
C(=N\Nc1nc2ccccc2[nH]1)/c1cccs1 | 40 | 2.9µM* | -17% | -2% | 2.6µM*
COc1ccc(C(=O)N2CCCN(C)CC2)cc1S(=O)(=O)N1CCCc2ccccc21 | 92 | -17% | -16% | 7% | u
O=C(NCC1CCCO1)c1cc2ccccc2cc1O (stereo not drawn) | 36 | u | -18% | x | u
O=C(c1ccc2c(c1)N(Cc1ccc(F)cc1)CCS2)N1CCOCC1 | u | 0% | -13% | x | 10µM*
